# According to PubChem BioAssay:
# Test: inhibitors of PAF-induced NFkB signaling in CF airway cells, dose response, cell-based, uHTS hits, panel, cytotoxicity readout (AID 624344)
# Settings: CF bronchial epithelial cells, PAF-induced NFkB reporter inhibition, with PAF, run 1; at 79 µM (top of the series) unless noted
row,Compound,inhibition [%]
1,COc1ccc(COC(=O)C2=C(C)NC(=O)NC2c2ccc(F)cc2)cc1 (stereo not given),90.1
2,Cc1c(Cl)cccc1NC(=O)COC(=O)c1c2c(nc3ccccc13)CCN(Cc1ccccc1)C2,72.2
3,N#Cc1ccsc1NC(=O)c1ccc(Cl)c([N+](=O)[O-])c1,74
4,COc1cc(C(=O)Nc2nnc(-c3sccc3C)s2)cc(OC)c1OC,47.9
5,COc1ccc(-c2csc3ncnc(NCCN4CCOCC4)c23)cc1,112
6,CC1C(c2ccccc2)OCCN1C(=S)Nc1ccc(S(=O)(=O)N2CCCCC2)cc1 (stereo not given),100
7,COc1cc(CCc2ccccc2)c(C(=O)O)c(O)c1C/C=C(/C)CCC=C(C)C,104
8,CC(=O)Nc1ccc(-c2ccnc3c2CC(C(=O)NCc2ccccc2)O3)cc1 (stereo not given),-53.5
9,CCc1cc2c(Sc3nc4ccccc4s3)ncnc2s1,114
10,CC(=O)c1cccc(NC(=O)COC(=O)c2ccc(S(C)(=O)=O)c([N+](=O)[O-])c2)c1,92.5
11,Cc1cc(N2C(=O)C(O)=C(C(=O)c3ccc(C)o3)C2c2cccc(Oc3ccccc3)c2)no1 (stereo not given),64
12,COc1ccccc1[C@]1(C)ON(c2ccccc2C(F)(F)F)C1=O,105
13,CCN1CCN(Cc2ccc(NC(=O)c3ccc(C)c(NC(=O)N4CCNC4=O)c3)cc2C(F)(F)F)CC1,103
14,CC(=O)Nc1ccc(Nc2nc(-c3sc(NC(C)=O)nc3C)cs2)cc1,103
15,Nc1ncc([N+](=O)[O-])c(N2CCCCCC2)n1,115
16,COc1ccc(S(=O)(=O)c2c(O)c3ccc(C(=O)Nc4ccccc4Cl)cc3[nH]c2=O)cc1,96.9
17,COc1ccc(Nc2nc(-c3cccs3)nc3ccccc23)cc1S(=O)(=O)N1CCOCC1,104
18,O=C1NC(=S)N/C1=C/c1cccnc1,97.5
19,Cn1cccc1C(=O)NC(=O)COC(=O)c1ccc(S(C)(=O)=O)c([N+](=O)[O-])c1,92.6
20,Nc1cc2c(cc1Br)-c1ccccc1C2=NO,93.5

row,Compound,inhibition [%]
1,CCc1ccccc1NC(=O)CN(C)C(=O)Cn1ncc(Cl)c(Cl)c1=O,102
2,CN(CCC#N)C(=O)COC(=O)c1ccccc1C(=O)c1ccc(Cl)c([N+](=O)[O-])c1,96.7
3,CCN(CC)CCN(C(=O)CCS(=O)(=O)c1ccccc1)c1nc2c(C)cc(C)cc2s1,106
4,CC(=C/c1ccccc1)/C=N/n1c(-c2ccncc2)n[nH]c1=S,110
5,CCOc1ccc(CCN2C(=S)N([C@@H](CC(C)C)CN3CCCC3CN3C(=S)NC[C@@H]3CC(C)C)C[C@@H]2Cc2ccc(O)cc2)cc1 (stereo not given in full),76.2
6,CCOC(=O)c1c(C)c2c(=O)[nH]cnc2n1-c1ccccc1,110
7,COc1cc(C(=O)c2cc3c(cc2C)OCO3)cc(OC)c1OC,48.2
8,COc1cccc(-c2ccc3ncnc(NCc4cccnc4)c3c2)c1,103
9,CS(=O)(=O)Nc1cccc(-c2cc(NC=O)c3ncc(-c4ccc(F)cc4)n3c2)c1,84
10,COc1ccc(S(=O)(=O)N2c3ccc(F)cc3CCC2C)cc1 (stereo not given),98.8
11,O=C1OC(Nc2nc(-c3ccc(F)cc3)cs2)c2ccccc21 (stereo not given),102
12,CCN1CCN(Cc2ccc(NC(=O)c3ccc(C)c(NC(=O)c4ccno4)c3)cc2C(F)(F)F)CC1,105
13,CCOC(=O)Cc1nnc2c(Nc3ccc(Cl)cc3)nc3nonc3n12,110
14,Nc1nccc(SCc2ccc(Cl)cc2Cl)n1,72.7
15,COc1ccc(-c2cn[nH]c2-c2ccc(OCc3ccccc3)cc2O)cc1,99.8
16,O=C(c1cncc(Br)c1)N1CCc2ccccc2C1,92.5
17,CN(C)C=Nc1c(C(=O)c2ccccc2)sc2nccc(N(C)C)c12,100
18,COc1cc(-c2cc(C(=O)Nc3ccc(S(=O)(=O)NCc4ccco4)cc3)c3ccccc3n2)cc(OC)c1OC,109
19,CC(C)=CCc1c(O)cc(O)c2c1OC(c1ccc(O)cc1)CC2=O (stereo not given),93.2
20,CCOc1ccc(C(C(=O)NC2CCCC2)N(C(=O)c2snc(C(N)=O)c2N)c2cccc(O)c2)cc1 (stereo not given),105
